# Measurements: PubChem BioAssay (Tox21)
# Records with an inconclusive call do not appear. Where a call stands in place of a potency, no number is given. Active and inactive are the calls of the source. Calls follow the shape of the dose curve; as a rule, active = well fitted curve in the direction sought with a large enough effect in the repeat runs; inconclusive = weak or mixed curves; inactive = no such curve, though single readings can be large; an effect the other way counts as inactive or inconclusive.
# Experiment: qHTS assay to identify small molecule agonists of the RXR signaling pathway - cell viability counter screen (AID 1159529);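 also: HEK 293T cells carrying an RXR-alpha UAS beta-lactamase reporter; nearly all actives have a fitted effect of over 50% in size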
# Conditions: RXR-alpha-bla HEK293T viability, CellTiter-Glo, 16 h; series mostly up to 76.8 µM
# Method in brief: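 Viability read-out for the RXR-alpha agonist qHTS: luminescent CellTiter-Glo signal after 30 min at RT. HEK 293T bla reporter cells, 2% charcoal-stripped FBS, 16 hr compound incubation; tetraoctyl ammonium bromide as cytotoxic control.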
row,SMILES,Potency
1,O=C(CBr)OCc1ccccc1,inactive
2,CN1C[C@H](CNC(=O)OCc2ccccc2)C[C@@H]2c3cccc4c3c(cn4C)C[C@H]21,inactive
3,C=CCN1CC[C@]23c4c5ccc(O)c4O[C@H]2C(=O)CC[C@@]3(O)[C@H]1C5,inactive
4,Cn1sc(Cl)cc1=O,inactive
5,O=C(NC(=O)c1c(F)cccc1F)Nc1cc(Cl)c(Oc2ncc(C(F)(F)F)cc2Cl)c(Cl)c1,inactive
6,CCCCc1c(C)nc(NCC)nc1OS(=O)(=O)N(C)C,inactive
7,CCO[C@H]1O[C@@H]2OC3(C)CC[C@H]4[C@H](C)CC[C@@H]([C@H]1C)[C@@]24OO3,inactive
8,C[N+](C)(C)CCCl,inactive
9,Nc1ccc([N+](=O)[O-])cc1[N+](=O)[O-],inactive

# Experiment: qHTS assay to identify small molecule antagonists of the retinoid acid receptor (RAR) signaling pathway - cell viability counter screen (AID 1159551); also: nearly all actives have a fitted effect of over 35% in size
# Conditions: C3RL4 cells viability, ATP luminescence (CellTiter-Glo), 6 h; series mostly up to 92.4 µM
# Method in brief: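 C3RL4 RARE-luciferase line; cpds + retinol 1 uM final, 6 h, 37 C/5% CO2; CellTiter-Glo ATP luminescence, 30 min RT.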
row,SMILES,Potency
1,CCCCCCCCOC(=O)c1ccc(C(=O)OCCCCCCCC)c(C(=O)OCCCCCCCC)c1,inactive
2,N#Cc1ccc(Cl)cc1,inactive
3,CCOc1nc(F)cc2nc(S(=O)(=O)Nc3c(Cl)cccc3Cl)nn12,inactive
4,CC(c1ccc(O)cc1)(c1ccc(O)cc1)c1ccc(O)cc1,inactive
5,C[C@]12CC[C@H]3[C@@H](CCC4=CC(=O)CC[C@@H]43)[C@@H]1CC[C@@H]2OC(=O)CCC1CCCCC1,inactive
6,CN1[C@@H]2CC[C@H]1CC(OC(=O)c1cc(Cl)cc(Cl)c1)C2 (some centres not stated),inactive
7,COc1cc(Cl)c(OC)cc1Cl,inactive
8,CCOP(=S)(OCC)SCSCC,inactive
9,Cc1c(F)c(F)c(COC(=O)C2C(/C=C(\Cl)C(F)(F)F)C2(C)C)c(F)c1F (configuration not stated),inactive
10,CC[C@H]1C[C@H]2[C@@H]3CCC4=CC(=O)CC[C@@H]4[C@H]3CC[C@]2(C)[C@H]1O,inactive
11,COC(=O)c1cncn1C(C)c1ccccc1 (configuration not stated),inactive
12,COc1ccc(-c2ccccc2)cc1NNC(=O)OC(C)C,inactive
13,O=[Se]=O,inactive
14,CCc1ccc(C(=O)NN(C(=O)c2cc(C)cc(C)c2)C(C)(C)C)cc1,inactive
15,COC(=O)C(C)N(C(=O)Cc1ccccc1)c1c(C)cccc1C (configuration not stated),inactive
16,CC(C)O.CC(C)O.OCCN(CCO)CCO.OCCN(CCO)CCO.[Ti],inactive
17,Cc1ccccc1C(=O)Nc1cccc(OC(C)C)c1,inactive

row,SMILES,Potency
1,ClCc1cccc(Cl)c1,inactive
2,N#CCC#N,inactive
3,CCOS(C)(=O)=O,inactive
4,CCOP(=S)(Oc1ccc([N+](=O)[O-])cc1)c1ccccc1 (configuration not stated),inactive
5,c1ccc(C2CC2)c(OCC2=NCCN2)c1,inactive
6,ClP(Cl)(Cl)(Cl)Cl,inactive
7,O=C(CBr)OCc1ccccc1,inactive
8,CN1C[C@H](CNC(=O)OCc2ccccc2)C[C@@H]2c3cccc4c3c(cn4C)C[C@H]21,inactive
9,C=CCN1CC[C@]23c4c5ccc(O)c4O[C@H]2C(=O)CC[C@@]3(O)[C@H]1C5,inactive
10,Cn1sc(Cl)cc1=O,inactive
11,O=C(NC(=O)c1c(F)cccc1F)Nc1cc(Cl)c(Oc2ncc(C(F)(F)F)cc2Cl)c(Cl)c1,inactive
12,CCCCc1c(C)nc(NCC)nc1OS(=O)(=O)N(C)C,inactive
13,CCO[C@H]1O[C@@H]2OC3(C)CC[C@H]4[C@H](C)CC[C@@H]([C@H]1C)[C@@]24OO3,inactive
14,NC(=O)CI,inactive
15,C[N+](C)(C)CCCl,inactive
16,Nc1ccc([N+](=O)[O-])cc1[N+](=O)[O-],inactive
